Measurements as given in PubChem BioAssay (NCI).
About 79,000 compounds went through this panel and 15% of them were active in at least one assay; those are over-represented in the sample as a whole. The source made the active and inactive calls. Cut-off read from the data, not from the text of the source: active = growth inhibition above about 70%; inactive = the rest.

Legend:
[1] = NCI Yeast Anticancer Drug Screen. Data for the rad52 strain (AID 147);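 note: 0% = growth of vehicle-treated control cultures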; conditions: S. cerevisiae rad52 mutant growth inhibition, hits give high values
How it was run: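 Read-out: growth inhibition versus vehicle-treated controls. Cells were a DNA repair-deficient yeast strain treated with compounds.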

[2] = NCI Yeast Anticancer Drug Screen. Data for the rad50EPP+ strain (AID 151);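 note: 0% = growth of vehicle-treated control cultures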; conditions: S. cerevisiae rad50 mutant strain, hits give high values
How it was run: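 Growth inhibition read against vehicle controls in rad50EPP+ yeast, a strain altered in DNA damage repair, after compound exposure.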

[3] = NCI Yeast Anticancer Drug Screen. Data for the mgt1 strain (AID 153); conditions: S. cerevisiae mgt1 mutant growth inhibition, hits give high values
How it was run: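 mgt1 yeast grown with test compound; read-out is growth inhibition versus vehicle-treated cultures.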

[4] = NCI Yeast Anticancer Drug Screen. Data for the rad50 strain (AID 155);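 note: 0% = growth of vehicle-only cultures of the same strain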; conditions: S. cerevisiae rad50 strain growth inhibition, hits give high values
How it was run: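 Vehicle-treated cultures provide the reference for the growth inhibition reported for compound-exposed, repair-deficient yeast.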

[5] = NCI Yeast Anticancer Drug Screen. Data for the mec2-1 strain (AID 157); conditions: S. cerevisiae mec2-1 strain, hits give high values
How it was run: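 Yeast mec2-1 mutant treated with compound. Readout: growth inhibition vs vehicle controls.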

[6] = NCI Yeast Anticancer Drug Screen. Data for the rad14 strain (AID 159);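 note: 0% = growth of vehicle-treated control cultures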; conditions: S. cerevisiae rad14 strain growth inhibition, hits give high values
How it was run: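 Inhibition of growth is reported for a repair-deficient yeast mutant following compound treatment, calculated relative to cultures that received vehicle.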

[7] = NCI Yeast Anticancer Drug Screen. Data for the sgs1 mgt1 strain (AID 161);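 note: 0% = growth of cultures given vehicle only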; conditions: S. cerevisiae sgs1 mgt1 strain, hits give high values
How it was run: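 Inhibition of yeast growth, normalised to vehicle-treated controls, is reported for a strain bearing genetic alterations in DNA damage repair.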

[8] = NCI Yeast Anticancer Drug Screen. Data for the CLN2oe strain (AID 163);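 note: 0% = growth of vehicle-only control cultures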; conditions: S. cerevisiae CLN2oe strain, hits give high values
How it was run: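 Read-out: yeast growth inhibition, expressed relative to vehicle-only controls. The strain bears an engineered cell-cycle alteration.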

[9] = NCI Yeast Anticancer Drug Screen. Data for the cln2 rad14 strain (AID 165);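 note: 0% = growth equal to vehicle treated cultures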; conditions: S. cerevisiae cln2 rad14 strain, hits give high values
How it was run: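 cln2 rad14 yeast strain; compound exposure; growth inhibition read vs vehicle controls.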

[10] = NCI Yeast Anticancer Drug Screen. Data for the bub3 strain (AID 167); conditions: S. cerevisiae bub3 mutant strain, hits give high values
How it was run: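 Mutant yeast screening strain plus compound; vehicle-treated cultures serve as the 0% inhibition reference.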

[11] = NCI Yeast Anticancer Drug Screen. Data for the wt2 strain (AID 169); conditions: S. cerevisiae wt2 strain growth inhibition, hits give high values
How it was run: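 Read-out: growth inhibition versus vehicle-treated control cultures after compound exposure of the yeast strain.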

[12] = NCI Yeast Anticancer Drug Screen. Data for the mlh1 strain (AID 171);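 note: 0% = growth of vehicle-treated control cultures of the same strain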; conditions: S. cerevisiae mlh1 strain growth inhibition, hits give high values
How it was run: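 Read-out: growth inhibition versus vehicle controls. Strain: engineered yeast with a defined DNA repair or cell cycle defect, compound-treated.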

[13] = NCI Yeast Anticancer Drug Screen. Data for the sgs1 strain (AID 173);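 note: 0% = growth of vehicle-only control cultures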; conditions: S. cerevisiae sgs1 mutant, hits give high values
How it was run: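 Read-out: yeast growth inhibition relative to vehicle controls, following compound exposure of a strain with a defined DNA repair/cell cycle alteration.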

[14] = NCI Yeast Anticancer Drug Screen. Data for the mlh1 rad18 strain (AID 175); conditions: S. cerevisiae mlh1 rad18 strain growth inhibition, hits give high values
How it was run: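 Yeast w/ defined DNA-repair lesions; compound exposure; growth vs vehicle controls → % inhibition.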

[15] = NCI Yeast Anticancer Drug Screen. Data for the rad18 strain (AID 177); conditions: S. cerevisiae rad18 mutant growth inhibition, hits give high values
How it was run: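 Readout: growth inhibition vs vehicle controls. Cells: genetically altered yeast strain, DNA repair defect.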

[16] = NCI Yeast Anticancer Drug Screen. Data for the wt1 strain (AID 149);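 note: 0% = growth of vehicle-treated wt1 cultures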; conditions: S. cerevisiae wt1 strain (SPY 50644) growth inhibition, hits give high values
How it was run: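 Each compound is tested on wt1 yeast and the loss of growth versus vehicle gives the inhibition value.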

[17] = at 5.0 µM (retest, dose inferred, filed as 0.5)
[18] = at 50.0 µM (retest, dose inferred, filed as 5.0)

Measured: growth inhibition

O=c1oc2ccccc2c(O)c1C(c1ccc2c(c1)Cc1ccccc1-2)c1c(O)c2ccccc2oc1=O
inactive: [1]; at 1.2 µM -7% | [1]; at 3.7 µM 15% | [1]; at 11.0 µM 19% | [1]; at 33.0 µM 65% | [2]; at 1.2 µM -16% | [2]; at 3.7 µM 43% | [2]; at 11.0 µM 46% | [2]; at 33.0 µM 50% | [2]; at 100.0 µM 51% | [3]; at 1.2 µM 6% | [3]; at 3.7 µM 8% | [3]; at 11.0 µM 31% | [4]; at 1.2 µM 1% | [4]; at 3.7 µM 14% | [4]; [17] 17% | [4]; at 11.0 µM 22% | [4]; at 33.0 µM 61% | [4]; [18] 5% | [5]; at 1.2 µM -18% | [5]; at 3.7 µM -4% | [5]; [17] 12% | [5]; at 11.0 µM 25% | [6]; at 1.2 µM 9% | [6]; at 3.7 µM 14% | [6]; at 11.0 µM 18% | [7]; [17] -14% | [8]; at 1.2 µM 23% | [8]; at 3.7 µM 0% | [8]; at 11.0 µM 15% | [9]; [17] 10% | [10]; at 1.2 µM -7% | [10]; at 3.7 µM -2% | [10]; [17] 18% | [10]; at 11.0 µM 13% | [10]; at 33.0 µM 63% | [11]; at 1.2 µM -17% | [11]; at 3.7 µM -14% | [11]; at 11.0 µM 52% | [12]; at 1.2 µM 4% | [12]; at 3.7 µM 3% | [12]; at 11.0 µM 25% | [13]; at 1.2 µM 18% | [13]; at 3.7 µM 29% | [13]; at 11.0 µM 17% | [14]; [17] 14% | [14]; [18] 59% | [15]; at 1.2 µM 21% | [15]; at 3.7 µM 25% | [15]; at 11.0 µM 23% | [15]; at 33.0 µM 52%
active: [1]; at 100.0 µM 96% | [3]; at 33.0 µM 97% | [3]; at 100.0 µM 97% | [4]; at 50.0 µM 70.2% | [4]; at 100.0 µM 96% | [5]; at 33.0 µM 95% | [5]; [18] 92% | [5]; at 50.0 µM 89% | [5]; at 100.0 µM 97% | [6]; at 33.0 µM 97% | [6]; at 100.0 µM 98% | [7]; [18] 96% | [7]; at 50.0 µM 73.4% | [8]; at 33.0 µM 91% | [8]; at 100.0 µM 97% | [9]; [18] 95% | [9]; at 50.0 µM 79% | [10]; [18] 95% | [10]; at 50.0 µM 75.9% | [10]; at 100.0 µM 96% | [11]; at 33.0 µM 95% | [11]; at 100.0 µM 93% | [12]; at 33.0 µM 96% | [12]; at 100.0 µM 98% | [13]; at 33.0 µM 83% | [13]; at 100.0 µM 97% | [14]; at 50.0 µM 88% | [15]; at 100.0 µM 96%

CN(N=O)C(=O)NNC(=O)N(C)N=O
active: [2]; at 33.0 µM 93% | [2]; at 100.0 µM 95% | [3]; at 33.0 µM 88% | [3]; at 100.0 µM 96% | [4]; at 33.0 µM 92% | [4]; [18] 95% | [4]; at 50.0 µM 94.9% | [4]; at 100.0 µM 96% | [5]; [18] 85% | [5]; at 100.0 µM 96% | [7]; [17] 74% | [7]; [18] 96% | [7]; at 50.0 µM 91.6% | [13]; at 33.0 µM 81% | [13]; at 100.0 µM 91% | [14]; [18] 89% | [15]; at 1.2 µM 71% | [15]; at 3.7 µM 95% | [15]; at 11.0 µM 96% | [15]; at 33.0 µM 96% | [15]; at 100.0 µM 96%
inactive: [16]; at 1.2 µM 0% | [16]; at 3.7 µM 1% | [16]; at 11.0 µM 5% | [16]; at 33.0 µM 16% | [16]; at 100.0 µM 38% | [2]; at 1.2 µM 3% | [2]; at 3.7 µM 16% | [2]; at 11.0 µM 62% | [3]; at 1.2 µM 9% | [3]; at 3.7 µM 28% | [3]; at 11.0 µM 51% | [4]; at 1.2 µM 6% | [4]; at 3.7 µM 23% | [4]; [17] 21% | [4]; at 11.0 µM 56% | [5]; at 1.2 µM -2% | [5]; at 3.7 µM 3% | [5]; [17] 10% | [5]; at 11.0 µM 22% | [5]; at 33.0 µM 61% | [5]; at 50.0 µM 38.2% | [6]; at 1.2 µM -2% | [6]; at 3.7 µM 18% | [6]; at 11.0 µM 5% | [6]; at 33.0 µM 22% | [6]; at 100.0 µM 57% | [8]; at 1.2 µM -5% | [8]; at 3.7 µM -4% | [8]; at 11.0 µM -7% | [8]; at 33.0 µM 11% | [8]; at 100.0 µM 41% | [9]; [17] -32% | [9]; [18] 18% | [9]; at 50.0 µM 11.7% | [10]; at 1.2 µM -9% | [10]; at 3.7 µM 5% | [10]; [17] -11% | [10]; at 11.0 µM -6% | [10]; at 33.0 µM 15% | [10]; [18] 27% | [10]; at 50.0 µM 1.9% | [10]; at 100.0 µM 39% | [11]; at 1.2 µM -3% | [11]; at 3.7 µM -2% | [11]; at 11.0 µM 1% | [11]; at 33.0 µM 16% | [11]; at 100.0 µM 49% | [12]; at 1.2 µM -1% | [12]; at 3.7 µM -3% | [12]; at 11.0 µM 7% | [12]; at 33.0 µM 31% | [12]; at 100.0 µM 68% | [13]; at 1.2 µM 11% | [13]; at 3.7 µM 26% | [13]; at 11.0 µM 52% | [14]; [17] 6% | [14]; at 50.0 µM 67%
